A word on the viability: it is a read-out of living cells in per cent, often relative to untreated cells.

Our source for the parasite load remaining and viability values is PubChem BioAssay.

The experiment is described as follows: P. berghei load reduction in hepatocytes – cell-based, HepG2, luciferase luminescence, HepG2 viability, primary screen (AID 624349).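 Also: 100% = mean of DMSO negative control wells on the same plate.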 As to conditions: P. berghei liver stage in HepG2, luciferase luminescence, concentration not given here; parasite load remaining: stronger effect = lower value; viability: measured here: HepG2 viability without parasites.

Several values for one entry are separate records, joined by “and”; a condition that tells them apart may be missing. Equal entries are not always repeated. Activity calls are given as the source filed them. Rule as the data show it: active = parasite load remaining mostly below about 12% (no sharp cut-off); inactive = mostly above about 10%.

On to `COc1ccc2c(c1)c1c3c(c4c5ccccc5n(C)c4c1n2CC(O)CN(C)C)C(=O)NC3=O` (stereo not drawn), for which the parasite load remaining is 65.8% (inactive) and the viability is 144%.
For `CNc1cc2c(Nc3cccc(Br)c3)ncnc2cn1` the same measures were 49.2% (inactive) and 157%.
For `COc1ccc(S(=O)(=O)Nc2ccccc2CN(C)C/C=C/c2ccc(Cl)cc2)cc1`, the parasite load remaining is 36.4% (inactive) and the viability came to 93.6%.
For `O=C1NC(=O)c2c1c1c3ccccc3[nH]c1c1[nH]c3cc(Br)ccc3c21` the same measures were 60.6% (inactive) and 160%.
For `O=c1c(O)c(-c2ccc(O)c(O)c2)oc2cc(O)c(O)c(O)c12` the same measures were 32.1% (inactive) and 88.8%.
For `Cc1nc(-c2ccccc2)c(-c2ccncc2)o1` the same measures were 46.9% (inactive) and 64.2%.
Turning to `CC(=O)NC1SCCC1=O` (stereo not drawn), the parasite load remaining was 139% (inactive) and the viability amounted to 87.1%.
In the same order, the values of `CCCCc1c(-c2ccc(OC)cc2)[nH]c2nccnc12` are 34.8% (inactive) and 106%.
In the same order, the values of `O=c1[nH]c(O)c2c1c1c3ccccc3nc1n1cncc21` are 34.3% (inactive) and 93.6%.
For the molecule `CCOC(=O)c1c(C)[nH]c(/C=C2\C(=O)Nc3ccccc32)c1C`, the parasite load remaining is 39.2% (inactive) and the viability was 69.8%.
In the same order, the values of `OCC(O)CCO/N=C1/C(c2c(O)[nH]c3ccccc23)=Nc2ccccc21` (stereo not drawn) are 25.4% (inactive) and 80.9%.
In the same order, the values of `COC1[C@@H](OC)C[C@H](C)[C@@H](OC)C2=CC(=O)C=C(NC(=O)/C(C)=C/C=C\C(OC)[C@@H](OC(N)=O)/C(C)=C/[C@@H]1C)C2=O` (stereo partly drawn) are 25.3% (inactive) and 84.1%.
For `CC(=O)c1ccc(N2CCOCC2)cc1O` the same measures were 38.3% (inactive) and 110%.
On to `CSc1nc(-c2ccnc(NC(C)c3ccccc3)c2)c(-c2ccc(F)cc2)[nH]1` (stereo not drawn), for which the parasite load remaining was 53.6% (inactive) and the viability is 77.8%.
For `O=C1NC(=O)C(c2cn(CCCO)c3ncccc23)=C1c1cnccn1` the same measures were 39.6% (inactive) and 97.4%.
For `O=C1NCCc2[nH]c(-c3ccnc(-c4cnc5ccccc5c4)c3)cc21` the same measures were 35.3% (inactive) and 77.1%.
Take `O=C1Nc2ccccc2/C1=C\c1c(Cl)[nH]c2ccccc12`: the parasite load remaining was 35% (inactive) and the viability is 118%.
In the same order, the values of `O=c1c(-c2ccc(F)cc2)c(-c2ccncc2)[nH]n1-c1ccc(Cl)cc1` are 36.4% (inactive) and 68.5%.
For the molecule `NCCNc1ncc(C(N)=O)c(Nc2cccc(C(F)(F)F)c2)n1`, the parasite load remaining was 37.1% (inactive) and the viability was 76.9%.
For `O=C1NC(=O)c2c1c(-c1ccccc1Cl)cc1[nH]c3ccc(O)cc3c21` the same measures were 32.6% (inactive) and 81%.
`c1ccc2c(-c3ccncc3)c[nH]c2c1`: the parasite load remaining is 30.9% (inactive) and the viability came to 66.5%.
Regarding `O=C(c1cc2cc(O)ccc2[nH]1)c1cc2cc(O)ccc2[nH]1`, the parasite load remaining is 37.2% (inactive) and the viability came out at 97.4%.
For `CCN(CC)C(=O)c1ccc(Nc2nc(OCC3CCCCC3)c3[nH]cnc3n2)cc1` the same measures were 41.1% (inactive) and 89.4%.
For `CCN(CC)CCNC(=O)c1c(C)[nH]c(/C=C2\C(=O)Nc3ccc(Cl)cc32)c1C` the same measures were 49.7% (inactive) and 69.1%.
For `CC[n+]1c(/C=C/N(C)c2ccccc2)n(-c2ccccc2)c2ccc(-c3nc4ccccc4s3)cc21` the same measures were 33.2% (inactive) and 152%.
For the molecule `COc1cc2ncn(-c3cc(OCc4ccc(S(C)(=O)=O)cc4)c(C(N)=O)s3)c2cc1OC`, the parasite load remaining was 30% (inactive) and the viability turned out to be 67.4%.
For `CCOc1cc2ncnc(Nc3cccc(Br)c3)c2cc1OCC` the same measures were 50.2% (inactive) and 132%.
For `O=C(Nc1ccc(-c2cn[nH]c2)cc1)C1COc2ccccc2O1` (stereo not drawn) the same measures were 48.6% (inactive) and 62.7%.
In the same order, the values of `CCCC(=O)Oc1ccc2[nH]c(C(=O)c3cc4ccccc4[nH]3)cc2c1` are 38.9% (inactive) and 104%.
For the molecule `COc1cc2ncnc(N3CCN(C(=O)Nc4ccc(Oc5ccccc5)cc4)CC3)c2cc1OC`, the parasite load remaining is 27.2% (inactive) and the viability amounted to 89.5%.
For `CCCCc1c(-c2ccc(O)cc2)[nH]c2nccnc12` the same measures were 46.4% (inactive) and 112%.
In the same order, the values of `O=C1C(Cl)=C(N2C(=O)CCC2=O)C(=O)c2ccccc21` are 34.2% (inactive) and 76.3%.
For `N#Cc1c(-c2ccccc2)cc(-c2cc(Br)ccc2O)[nH]c1=O` the same measures were 30.2% (inactive) and 75.4%.
For the molecule `O=C1Nc2ccc(Cl)cc2/C1=C/c1cc(Cl)c(O)c(Cl)c1`, the parasite load remaining is 28.5% (inactive) and the viability is 82.4%.
In the case of `CCCCCCOC(=O)[C@]1(O)C[C@@H]2O[C@@]1(C)n1c3ccccc3c3c4c(c5c6ccccc6n2c5c31)C(=O)NC4`, the parasite load remaining was 55.7% (inactive) and the viability was 93.7%.
For `O=C1C(C2=C3C(=Nc4ccccc43)/C(=C\c3ccc(O)cc3)C2=O)=C2C(=Nc3ccccc32)/C1=C\c1ccc(O)cc1`, the parasite load remaining was 52% (inactive) and the viability worked out at 71.2%.
For `Nc1n[nH]c(N)c1N=Nc1ccc(O)cc1` the same measures were 23.7% (inactive) and 93.1%.
In the same order, the values of `O=C1NC(=O)C(c2cn(CCCn3ccnc3)c3ccccc23)=C1Nc1ccccc1` are 35% (inactive) and 61.8%.
For `O=C(Nc1ccncc1)Nc1c(Cl)cc(Cl)cc1Cl` the same measures were 41.9% (inactive) and 65.2%.
Turning to `O=C1NC(=NCc2cccs2)S/C1=C\c1ccc2ncccc2c1`, the parasite load remaining was 27.7% (inactive) and the viability turned out to be 96.3%.
Turning to `O=C(Nc1cccc(Nc2nccc(Nc3cccc(C(F)(F)F)c3)n2)c1)C1CC1`, the parasite load remaining was 36.9% (inactive) and 34.4% (inactive); the viability is 99.7% and 89.6%.
Turning to `CC(=O)O/N=C1\C(c2c(O)[nH]c3cc(Br)ccc23)=Nc2ccccc21`, the parasite load remaining was 14.7% (inactive) and the viability turned out to be 97.9%.
For the molecule `CCc1[nH]c(-c2ccc(OC)cc2)nc1-c1ccncc1`, the parasite load remaining was 30.1% (inactive) and the viability was 82.4%.
For `Cc1cc(C=C2C(=O)C=CC2=O)cc(C)c1O` the same measures were 28.7% (inactive) and 70.7%.
